Active and inactive are the calls of the source.
Columns and labels:
[1] = test system: PRMT1 (protein arginine N-methyltransferase 1); assay: small molecules binding arginine methyltransferase PRMT1 – biochemical, small-molecule microarray, 635 nm fluorescence, primary screen (AID 1088); conditions: higher = more signal;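 further: binding of Prmt1 protein to compounds spotted on small-molecule microarray slides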
[2] = growth effects on S. cerevisiae YJM789 – YJM789 clinical isolate, OD600, 24 h, basal, primary screen (AID 1089); conditions: higher = more signal, called active from +8 up or from −8 down;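 further: growth of clinical yeast isolate S. cerevisiae YJM 789 seeded 1000 cells per well; test concentration not given here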
[3] = S. pombe growth modifiers, basal conditions – strain 972, OD600, 24 h, no modulator, primary screen (AID 1090);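 further: basal condition with compound alone and no growth modifier present; test concentration not given here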; conditions: S. pombe 972 growth, higher = more signal, called active from +8 up or from −8 down
[4] = budding yeast growth modifiers under rapamycin – strain BY4716, OD600, 96 h, primary screen (AID 1091); further: test concentration not given here; conditions: S. cerevisiae BY4716 + rapamycin, higher = more signal, called active from +8 up or from −8 down
[5] = target: Torsin-1A-interacting protein 2 (Homo sapiens) (UniProt Q8NFQ8); assay: small molecules binding lysate-expressed LULL1 – cell lysate, human LULL1 lysate, 635/667 nm fluorescence, primary screen (AID 1092); conditions: small-molecule microarray, hLULL1 lysate binding, 635 nm fluorescence; higher = more signal;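 further: probe is lysate of COS7 cells overexpressing human LULL1; score merges per-feature 667 nm fluorescence with signal-to-noise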
Torsin-1A-interacting protein 2 (Homo sapiens), sequence (Q8NFQ8 whole entry, looked up): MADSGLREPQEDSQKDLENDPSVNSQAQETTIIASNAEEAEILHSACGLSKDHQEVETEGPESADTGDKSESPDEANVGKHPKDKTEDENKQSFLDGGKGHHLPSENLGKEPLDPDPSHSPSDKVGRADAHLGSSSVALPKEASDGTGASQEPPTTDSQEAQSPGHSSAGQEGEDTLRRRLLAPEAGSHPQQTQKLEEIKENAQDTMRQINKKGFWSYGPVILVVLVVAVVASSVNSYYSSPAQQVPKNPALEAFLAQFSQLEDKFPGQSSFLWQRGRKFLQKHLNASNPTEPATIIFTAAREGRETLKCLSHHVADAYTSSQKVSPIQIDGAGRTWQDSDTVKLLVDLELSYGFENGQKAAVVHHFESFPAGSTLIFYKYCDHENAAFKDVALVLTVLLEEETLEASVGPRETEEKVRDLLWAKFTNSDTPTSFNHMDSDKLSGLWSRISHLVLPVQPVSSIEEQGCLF

[6] = optical density change of DRC41 E. coli – strain DRC41, OD650, 24 h, E. coli filamentation project, primary screen (AID 1093);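 further: MC1000 strain lacking acrAB efflux and sulA so SOS filamentation is blocked; test concentration not given here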; conditions: E. coli DRC41 growth, higher = more signal, called active from +8 up or from −8 down
[7] = probe aLefty2 binding to arrayed compounds – biochemical, biotinylated probe, 635/667 nm fluorescence, primary screen (AID 1094); conditions: small-molecule microarray, higher = more signal;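 further: score merges spot fluorescence near 667 nm with spot signal-to-noise ratio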
[8] = test system: Noggin (protein binding on small-molecule microarray); assay: small molecules binding Noggin protein – biochemical, 635/667 nm fluorescence, primary screen (AID 1095); conditions: 635 nm fluorescence, higher = more signal;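 further: score merges 667 nm feature fluorescence with signal to noise over triplicate slides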
[9] = target: Neurogenic locus notch homolog protein 3 (Homo sapiens) (UniProt Q9UM47); assay: small molecules binding NOTCH3 protein – biochemical, 635/667 nm fluorescence, primary screen (AID 1096); conditions: small-molecule microarray, 635 nm fluorescence, higher = more signal
Neurogenic locus notch homolog protein 3 (Homo sapiens), sequence (Q9UM47 whole entry, looked up): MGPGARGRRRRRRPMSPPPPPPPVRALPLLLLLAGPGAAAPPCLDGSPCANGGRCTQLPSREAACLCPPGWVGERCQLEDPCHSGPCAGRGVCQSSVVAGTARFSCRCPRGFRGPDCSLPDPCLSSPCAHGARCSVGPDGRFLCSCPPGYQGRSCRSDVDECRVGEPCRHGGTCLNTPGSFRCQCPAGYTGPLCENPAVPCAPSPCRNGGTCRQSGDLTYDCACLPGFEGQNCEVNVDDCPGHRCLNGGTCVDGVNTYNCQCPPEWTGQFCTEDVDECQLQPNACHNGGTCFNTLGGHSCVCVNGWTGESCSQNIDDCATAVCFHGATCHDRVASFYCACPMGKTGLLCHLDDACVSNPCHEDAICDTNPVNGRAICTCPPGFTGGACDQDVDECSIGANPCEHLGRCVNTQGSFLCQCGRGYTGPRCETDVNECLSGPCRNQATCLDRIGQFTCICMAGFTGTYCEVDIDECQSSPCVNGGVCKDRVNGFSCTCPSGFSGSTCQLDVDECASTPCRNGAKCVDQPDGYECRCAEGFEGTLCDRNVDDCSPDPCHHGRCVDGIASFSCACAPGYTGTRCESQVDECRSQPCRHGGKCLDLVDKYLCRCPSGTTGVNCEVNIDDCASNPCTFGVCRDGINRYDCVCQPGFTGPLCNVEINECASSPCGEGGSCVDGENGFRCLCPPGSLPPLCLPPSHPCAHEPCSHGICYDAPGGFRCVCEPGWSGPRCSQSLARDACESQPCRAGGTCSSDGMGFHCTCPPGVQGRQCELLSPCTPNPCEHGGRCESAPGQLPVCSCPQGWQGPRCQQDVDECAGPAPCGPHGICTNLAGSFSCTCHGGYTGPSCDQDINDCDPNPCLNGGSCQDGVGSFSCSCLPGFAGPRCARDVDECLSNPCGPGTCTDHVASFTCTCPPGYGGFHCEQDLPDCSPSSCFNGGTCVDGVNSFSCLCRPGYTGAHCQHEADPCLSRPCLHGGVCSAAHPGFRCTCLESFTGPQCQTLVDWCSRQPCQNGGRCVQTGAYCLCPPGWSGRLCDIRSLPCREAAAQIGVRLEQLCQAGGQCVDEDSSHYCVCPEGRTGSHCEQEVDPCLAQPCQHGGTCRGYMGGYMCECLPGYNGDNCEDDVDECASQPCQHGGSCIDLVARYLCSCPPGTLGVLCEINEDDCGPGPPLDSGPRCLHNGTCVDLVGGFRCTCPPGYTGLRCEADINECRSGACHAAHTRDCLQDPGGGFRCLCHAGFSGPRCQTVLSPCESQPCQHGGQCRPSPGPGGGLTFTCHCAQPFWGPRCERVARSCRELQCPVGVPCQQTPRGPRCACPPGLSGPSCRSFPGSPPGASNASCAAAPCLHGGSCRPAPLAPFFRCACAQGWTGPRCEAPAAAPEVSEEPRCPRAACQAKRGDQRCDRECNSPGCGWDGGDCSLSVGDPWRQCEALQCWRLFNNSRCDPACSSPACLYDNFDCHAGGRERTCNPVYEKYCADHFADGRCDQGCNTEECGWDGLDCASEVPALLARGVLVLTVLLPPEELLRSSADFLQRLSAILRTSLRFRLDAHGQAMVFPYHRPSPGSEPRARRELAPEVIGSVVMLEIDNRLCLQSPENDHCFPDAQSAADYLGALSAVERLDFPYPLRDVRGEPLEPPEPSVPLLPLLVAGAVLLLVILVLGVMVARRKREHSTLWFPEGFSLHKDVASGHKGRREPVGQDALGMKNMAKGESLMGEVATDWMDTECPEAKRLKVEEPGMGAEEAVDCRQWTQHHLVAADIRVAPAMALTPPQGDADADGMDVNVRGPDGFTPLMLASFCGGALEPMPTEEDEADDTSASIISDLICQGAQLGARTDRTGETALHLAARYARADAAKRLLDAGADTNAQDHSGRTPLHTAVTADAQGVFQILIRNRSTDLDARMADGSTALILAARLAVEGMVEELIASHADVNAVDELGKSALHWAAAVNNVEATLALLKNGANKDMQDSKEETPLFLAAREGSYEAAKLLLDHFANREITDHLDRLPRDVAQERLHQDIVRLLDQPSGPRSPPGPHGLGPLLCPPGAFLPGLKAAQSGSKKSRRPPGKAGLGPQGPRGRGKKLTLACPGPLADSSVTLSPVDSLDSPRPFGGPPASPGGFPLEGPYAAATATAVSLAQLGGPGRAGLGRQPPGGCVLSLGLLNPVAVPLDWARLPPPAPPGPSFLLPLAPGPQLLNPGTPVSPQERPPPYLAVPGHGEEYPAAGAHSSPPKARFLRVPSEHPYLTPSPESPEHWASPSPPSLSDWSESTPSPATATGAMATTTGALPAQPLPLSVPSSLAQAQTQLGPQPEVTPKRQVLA

[10] = probe aEGFR binding to arrayed compounds – biochemical, biotinylated probe, 635/667 nm fluorescence, primary screen (AID 1097); conditions: small-molecule microarray, higher = more signal;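 further: probe is a biotinylated anti-EGFR antibody binding compounds printed on slides; score combines fluorescence near 667 nm and signal to noise of each spot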
[11] = test system: Plasmodium falciparum Sir2 (PF13_0152, Sir2A); assay: Plasmodium falciparum Sir2A binding compounds – biochemical, small-molecule microarray, 635 nm fluorescence, primary screen (AID 1098); conditions: fluorescence 635 nm, higher = more signal;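 further: score merges spot fluorescence intensity with its signal-to-noise ratio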
[12] = probe aDKK1 binding to arrayed compounds – biochemical, biotinylated probe, 635/667 nm fluorescence, primary screen (AID 1099); conditions: small-molecule microarray, higher = more signal;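 further: score merges 667nm spot fluorescence with signal to noise across triplicate slides; reference of the scale not given here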
[13] = probe aCHRDL2 binding to arrayed compounds – biochemical, biotinylated probe, 635/667 nm fluorescence, primary screen (AID 1100); conditions: small-molecule microarray, higher = more signal
[14] = change in splice reporter luminescence, either direction, cell-based, HEK293, spliceosome inhibition project, primary screen (AID 1101); conditions: HEK293 splicing luciferase reporter, 24 h, higher = more signal, called active from +8 up or from −8 down;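 further: HEK293 cells carrying a splicing-competent luciferase reporter gene; test concentration not given here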
[15] = target: Fibroblast growth factor 10 (Homo sapiens) (UniProt O15520); assay: compounds binding fibroblast growth factor 10 – biochemical, small-molecule microarray, 635 nm fluorescence, primary screen (AID 1102); conditions: FGF10 binding, fluorescence 635 nm, higher = more signal
Fibroblast growth factor 10 (Homo sapiens), sequence (O15520 whole entry, looked up): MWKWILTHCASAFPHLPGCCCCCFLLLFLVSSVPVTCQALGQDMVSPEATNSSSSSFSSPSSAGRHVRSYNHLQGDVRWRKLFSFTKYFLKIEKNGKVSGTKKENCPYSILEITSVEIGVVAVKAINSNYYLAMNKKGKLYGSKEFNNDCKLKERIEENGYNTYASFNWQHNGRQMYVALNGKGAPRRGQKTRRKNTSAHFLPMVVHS

[16] = test system: glycogen synthase kinase-3 (GSK3A per assay name; protocol says GSK3B); assay: compounds binding glycogen synthase kinase-3 – biochemical, small-molecule microarray, 635 nm fluorescence, GSK3A, primary screen (AID 1103); conditions: fluorescence 635 nm, higher = more signal; further: the record names both GSK3A and GSK3B
[17] = target: Epidermal growth factor receptor (Homo sapiens) (UniProt P00533); assay: compounds binding epidermal growth factor receptor – biochemical, small-molecule microarray, 635 nm fluorescence, primary screen (AID 1104); conditions: EGFR binding, higher = more signal;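 further: score merges 667 nm emission intensity with spot signal to noise over triplicate slides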
Epidermal growth factor receptor (Homo sapiens), sequence (P00533 whole entry, looked up): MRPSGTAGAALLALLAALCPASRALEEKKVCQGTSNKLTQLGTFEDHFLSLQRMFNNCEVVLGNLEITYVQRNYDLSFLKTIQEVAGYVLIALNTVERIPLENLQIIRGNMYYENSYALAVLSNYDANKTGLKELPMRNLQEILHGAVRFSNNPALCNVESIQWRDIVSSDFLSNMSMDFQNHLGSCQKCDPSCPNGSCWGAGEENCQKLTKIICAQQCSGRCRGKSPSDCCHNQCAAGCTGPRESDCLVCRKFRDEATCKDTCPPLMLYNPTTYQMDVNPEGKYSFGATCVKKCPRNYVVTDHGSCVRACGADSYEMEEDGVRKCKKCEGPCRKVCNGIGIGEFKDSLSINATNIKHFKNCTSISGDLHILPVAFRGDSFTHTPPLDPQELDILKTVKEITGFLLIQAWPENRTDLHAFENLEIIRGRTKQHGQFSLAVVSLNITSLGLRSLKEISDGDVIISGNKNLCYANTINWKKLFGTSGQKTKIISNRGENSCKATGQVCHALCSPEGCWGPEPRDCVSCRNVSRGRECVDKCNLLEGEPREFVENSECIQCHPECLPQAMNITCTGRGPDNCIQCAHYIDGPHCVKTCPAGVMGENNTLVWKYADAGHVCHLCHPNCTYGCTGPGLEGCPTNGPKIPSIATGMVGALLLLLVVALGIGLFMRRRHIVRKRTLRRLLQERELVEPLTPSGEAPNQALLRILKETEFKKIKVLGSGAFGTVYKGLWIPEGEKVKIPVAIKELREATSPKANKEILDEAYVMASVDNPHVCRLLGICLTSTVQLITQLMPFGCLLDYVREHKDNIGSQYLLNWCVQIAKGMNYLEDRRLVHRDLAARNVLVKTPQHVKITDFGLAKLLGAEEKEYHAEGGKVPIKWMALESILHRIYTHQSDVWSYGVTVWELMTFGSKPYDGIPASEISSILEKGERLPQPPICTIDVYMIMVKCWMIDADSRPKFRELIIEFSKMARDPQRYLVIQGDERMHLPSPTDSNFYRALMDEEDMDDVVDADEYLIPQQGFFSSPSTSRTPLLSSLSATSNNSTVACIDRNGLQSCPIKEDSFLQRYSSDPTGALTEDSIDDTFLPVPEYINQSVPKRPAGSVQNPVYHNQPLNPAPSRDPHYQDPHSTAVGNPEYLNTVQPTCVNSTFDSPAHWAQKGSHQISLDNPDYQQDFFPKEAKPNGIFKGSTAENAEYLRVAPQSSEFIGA

[18] = target: Follistatin-related protein 3 (Homo sapiens) (UniProt O95633); assay: compounds binding follistatin-related protein 3 – biochemical, small-molecule microarray, 635 nm fluorescence, primary screen (AID 1105); conditions: FSTL3 binding, higher = more signal;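 further: score merges emission near 667 nm and signal to noise per printed spot across three slides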
Follistatin-related protein 3 (Homo sapiens), sequence (O95633 whole entry, looked up): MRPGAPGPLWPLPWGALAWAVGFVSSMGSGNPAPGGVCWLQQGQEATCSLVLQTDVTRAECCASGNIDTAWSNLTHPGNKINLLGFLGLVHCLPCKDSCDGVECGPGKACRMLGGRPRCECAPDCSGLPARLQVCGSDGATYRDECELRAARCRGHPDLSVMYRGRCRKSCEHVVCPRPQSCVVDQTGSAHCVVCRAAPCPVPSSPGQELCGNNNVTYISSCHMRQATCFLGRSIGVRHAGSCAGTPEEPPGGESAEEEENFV

[19] = target: Dickkopf-related protein 1 (Homo sapiens) (UniProt O94907); assay: small molecules binding DKK1 protein – biochemical, small-molecule microarray, 635 nm fluorescence scan, primary screen (AID 1106); conditions: higher = more signal;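 further: score merges emission near 667 nm with signal to noise over three replicate slides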
Dickkopf-related protein 1 (Homo sapiens), sequence (O94907 whole entry, looked up): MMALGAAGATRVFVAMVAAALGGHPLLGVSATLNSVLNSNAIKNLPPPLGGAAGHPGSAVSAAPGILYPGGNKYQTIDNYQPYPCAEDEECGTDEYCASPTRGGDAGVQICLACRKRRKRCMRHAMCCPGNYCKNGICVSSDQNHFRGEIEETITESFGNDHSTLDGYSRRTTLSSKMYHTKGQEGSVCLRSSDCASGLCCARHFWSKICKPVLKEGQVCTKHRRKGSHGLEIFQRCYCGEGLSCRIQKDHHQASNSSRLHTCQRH

[20] = test system: Inhibin beta A chain (activin A); assay: small molecules binding activin A – biochemical, small-molecule microarray, 635 nm fluorescence scan, primary screen (AID 1107); conditions: INHBA, higher = more signal;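 further: mouse activin A protein probed at 4.33 µg/mL on printed slides; score merges bound-protein fluorescence near 667 nm with spot signal-to-noise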

SMILES | composite z-score [1] | z-score [2] | z-score [3] | z-score [4] | composite z-score [5] | z-score [6] | composite z-score [7] | composite z-score [8] | composite z-score [9] | composite z-score [10] | composite z-score [11] | composite z-score [12] | composite z-score [13] | z-score [14] | composite z-score [15] | composite z-score [16] | composite z-score [17] | composite z-score [18] | composite z-score [19] | composite z-score [20]
C#CCN=C(N)N | 0.21 | -0.303 (inactive) | -0.349 (inactive) | -0.247 (inactive) | 0.737 | -0.291 (inactive) | -0.18 | 0.759 | 0.562 | 0.0768 | 0.271 | 0.0623 | -0.534 | 0.422 (inactive) | 0.528 | 0.605 | 0.527 | 0.918 | 0.861 | 0.548
[N-]=[N+]=NCc1ccccc1C[C@]1(C(=O)O)COC(c2ccc(OCCCO)cc2)=N1 | -0.486 | 0.493 (inactive) | 0.612 (inactive) | -0.0738 (inactive) | -0.0986 | 0.398 (inactive) | -0.0252 | -0.389 | -0.614 | -0.0702 | 0.991 | 0.261 | 1.12 | 0.544 (inactive) | -0.472 | -1.19 | -0.756 | -0.757 | -1.27 | 0.616
C=CC[C@]1(C(=O)NCc2ccccc2)COC(c2ccc(OCCCO)cc2)=N1 | 0.822 | -1.4 (inactive) | -4.95 (inactive) | -1.22 (inactive) | 2.87 | 1.34 (inactive) | 0.843 | -1 | -0.447 | -0.0675 | 1.49 | 1.43 | 1.6 | 0.589 (inactive) | -0.215 | -0.9 | -1.47 | 0.101 | -0.301 | 0.792
C=CCNC(=O)[C@@H]1[C@H]2C(=O)O[C@H](c3ccccc3)[C@H](c3ccccc3)N2[C@H](c2ccc(O)cc2)[C@@]12C(=O)Nc1ccc(C#CC3(O)CCCCCC3)cc12 | 0.994 | 0.154 (inactive) | 0.0674 (inactive) | 0.0489 (inactive) | 1.57 | -0.447 (inactive) | -0.113 | 0.553 | -0.0051 | -0.013 | 1.1 | -0.0065 | -0.0122 | 0.405 (inactive) | 0.746 | -0.206 | 0.348 | 0.196 | 0.446 | -0.195
COC(=O)[C@@]1(Cc2ccc(F)cc2)[C@H]2c3cc(C(=O)N(C)C)n(CCO)c3C[C@H]2CN1C(=O)c1ccccc1 | 0.0788 | -1.48 (inactive) | 0.766 (inactive) | -0.618 (inactive) | 2.89 | -0.28 (inactive) | 0.0423 | -0.515 | -0.562 | -0.0271 | 1.56 | 0.453 | 0.361 | -0.773 (inactive) | 0.721 | -0.532 | -0.537 | -0.918 | -0.764 | 0.495
COC(=O)C1=CC(CCCO)=CC(c2ccc(CN3CCCC3)cc2)N(Cc2sc3ccccc3c2Cl)C=C1C(=O)OC (stereo not given) | 1.54 | -3.34 (inactive) | -7.33 (inactive) | -1.39 (inactive) | 3.3 | -0.542 (inactive) | 0.91 | 0.766 | 1.04 | 0.681 | 1.81 | 0.81 | 1.05 | -0.855 (inactive) | 1.37 | 1.32 | 0.526 | 0.708 | 0.227 | 0.375
CC(C)(C)OC(=O)CC[C@]1(C(N)=O)N=C(c2ccc(OCCCO)cc2)O[C@H]1c1ccccc1CN=[N+]=[N-] | 1.15 | 1.33 (inactive) | 0.835 (inactive) | 0.56 (inactive) | 3.62 | 0.528 (inactive) | 0.314 | 0.0447 | 1.08 | 0.306 | 1.62 | 1.11 | 1.2 | -0.26 (inactive) | 1.44 | 1.28 | -0.643 | 0.0115 | -0.395 | 0.0976
CCOC(=O)C1=C[C@@H](C(C)(C)C)N(S(=O)(=O)c2ccc(C)cc2)[C@H]1c1ccccc1Cl | 1.53 | 0.168 (inactive) | 2.3 (inactive) | 2.15 (inactive) | 2.61 | -0.766 (inactive) | 0.144 | 0.614 | 1.05 | 0.0522 | 0.993 | 1.18 | 1.11 | -0.232 (inactive) | 0.915 | 1.29 | 0.292 | 1.18 | 0.0627 | 0.0829
COCCOC(=O)N1C(=O)[C@@]2(c3ccccc31)[C@H](C(N)=O)[C@H]1C(=O)O[C@H](c3ccccc3)[C@H](c3ccccc3)N1[C@@H]2c1ccc(OCCO)cc1 | 1.54 | 2.25 (inactive) | 0.601 (inactive) | 4.25 (inactive) | 2.58 | 0.935 (inactive) | -0.0862 | 1.61 | 1.14 | -0.132 | 0.537 | -0.122 | 0.093 | 0.172 (inactive) | 1.08 | 1.3 | 0.0401 | 1.1 | 0.253 | 0.319
